The panel holds about 79,000 compounds, 15% with a hit somewhere; the sample as a whole holds those more often. Calls of active or inactive are those of the source. Rule as the data show it: active = growth inhibition above about 70%; inactive = the rest.
Experiments:
[1] = NCI Yeast Anticancer Drug Screen. Data for the rad50 strain (AID 155);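 also: 0% = growth of vehicle-only cultures of the same strain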; conditions: S. cerevisiae rad50 strain growth inhibition; at 50.0 µM; active compounds read high
Summary of the method: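 Yeast carrying a defined DNA repair defect were exposed to test compounds, and growth was compared with vehicle-treated controls to give percent inhibition.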

[2] = NCI Yeast Anticancer Drug Screen. Data for the sgs1 mgt1 strain (AID 161);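 also: 0% = growth of cultures given vehicle only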; conditions: S. cerevisiae sgs1 mgt1 strain, at 50.0 µM, active compounds read high
Summary of the method: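 Growth of a repair-deficient yeast mutant was monitored after compound treatment and expressed as inhibition relative to vehicle-treated cultures.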

[3] = NCI Yeast Anticancer Drug Screen. Data for the cln2 rad14 strain (AID 165);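 also: 0% = growth equal to vehicle treated cultures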; conditions: S. cerevisiae cln2 rad14 strain, at 50.0 µM, active compounds read high
Summary of the method: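 Readout is yeast growth inhibition versus vehicle-treated controls, using a strain with cln2 and rad14 alterations exposed to compound.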

[4] = NCI Yeast Anticancer Drug Screen. Data for the bub3 strain (AID 167); conditions: S. cerevisiae bub3 mutant strain, at 50.0 µM, active compounds read high
Summary of the method: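 Compounds were applied to a genetically altered yeast strain carrying a cell-cycle control defect. Growth inhibition was scored against vehicle-treated controls.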

[5] = NCI Yeast Anticancer Drug Screen. Data for the mlh1 rad18 strain (AID 175); conditions: S. cerevisiae mlh1 rad18 strain growth inhibition; at 50.0 µM; active compounds read high
Summary of the method: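 Genetically defined yeast (DNA repair-deficient) exposed to compounds; growth inhibition determined relative to vehicle.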

[6] = NCI Yeast Anticancer Drug Screen. Data for the mec2-1 strain (AID 157); conditions: S. cerevisiae mec2-1 strain, at 50.0 µM, active compounds read high
Summary of the method: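 Mutant yeast (mec2-1) grown with compound; growth inhibition relative to vehicle control reported.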

Measured: growth inhibition

CN(/N=C\c1ccccc1)C(c1ccccc1)N(C)/N=C/c1ccccc1 (stereo not drawn)
inactive: [1] -6.45% | [2] 15.2% | [3] -11.7% | [4] -17.3% | [5] -2.8%

CCCCNS(=O)(=O)c1ccc(C)cc1
inactive: [1] -24.6% | [2] -23% | [3] -42.7% | [4] -22% | [5] -21.3%

CCOC(=O)NC(C)=O
inactive: [1] -10.4% | [2] 14.1% | [3] -16.3% | [4] -19.3% | [5] -20.8%

COc1cccc2c1C(=O)c1c(O)c3c(c(O)c1C2=O)C[C@@](O)(C(C)=O)CC3S(=O)(=O)O (stereo partly drawn)
inactive: [1] -14% | [2] -24.4% | [3] -8.85% | [4] -14.9% | [5] 9.7%

CSc1nc2c(c(O)c(C)c(=O)n2C2OC(COC(C)=O)C(OC(C)=O)C(OC(C)=O)C2OC(C)=O)c(=O)n1C (stereo not drawn)
inactive: [1] 10.1% | [2] 62.8% | [3] 32.9% | [4] 34.7% | [5] 7.25%

CC(O)(c1ccc(Cl)cc1)c1ccc(Cl)cc1
inactive: [1] -4.05% | [2] 1.2% | [3] -52.6% | [4] -8.75% | [5] -15.8%

CC1(C)OCC(C2OC3OC(C)(C)OC3C2c2ccccc2)O1 (stereo not drawn)
inactive: [1] -3.55% | [2] -31.1% | [3] 1.4% | [4] -2.8% | [5] 2.2%

Cc1ccc(-c2cc(O)c3nc4ccccc4n3c2)cc1
inactive: [1] -36.4% | [2] -31.4% | [3] -22.9% | [4] -18.5% | [5] -24.1%

Nc1nc(C=O)c(CCc2ccccc2)c(=O)[nH]1
inactive: [1] 6.8% | [2] -7.8% | [3] -28.7% | [4] -11% | [5] -12.4%

O=[N+]([O-])c1ccsc1Cl
inactive: [1] -7.85% | [2] -14.6% | [3] -40.2% | [4] -4.1% | [5] -5.05%

c1ccc2c(c1)OP1(=NP3(=NP4(=NP5(=N1)Oc1ccccc1-c1ccccc1O5)Oc1ccccc1-c1ccccc1O4)Oc1ccccc1-c1ccccc1O3)Oc1ccccc1-2
inactive: [1] 7.8% | [2] -30.5% | [3] -4.1% | [4] -1.1% | [5] 17.2%

O=S(=O)(O)c1cc(S(=O)(=O)O)c2c(N=Nc3cccc4ccccc34)c(O)ccc2c1
inactive: [1] 0.8% | [2] -35.5% | [3] -18.1% | [4] -35.9% | [5] 1.55%

O=c1c(SCc2ccc(Cl)cc2)c(N2CCCCC2)cnn1-c1ccccc1
inactive: [1] 20.5% | [2] 10.8% | [3] 34% | [4] 9.3% | [5] 15.1%

CCOC(=O)C(C#N)(CCC#N)CCC#N
inactive: [1] 26.3% | [6] 6.8% | [3] -3.45% | [5] 12.6%

COc1ccc(/C=C2/SC(=Nc3ccccc3)N(NC(=O)Cc3ccccc3)C2=O)cc1
inactive: [1] -22.7% | [2] 13.7% | [3] -16.6% | [4] -26.6% | [5] -22.2%

CCc1c(O)c2c([nH]c1=O)SC(C)(C)CC2=NCC(C)C
inactive: [1] -23.8% | [2] -16.9% | [3] -2.45% | [4] -43.6% | [5] 9.15%

CCCCn1cnc2ccc(N)cc2c1=O
inactive: [1] -1.7% | [2] 15.3% | [3] -1.7% | [4] 16.2% | [5] 2%

O=C(Cc1ccccc1)NN1C(=O)/C(=C\c2ccc([N+](=O)[O-])cc2)SC1=Nc1ccccc1
inactive: [1] -2.8% | [2] 52.1% | [3] 15.2% | [4] -18.9% | [5] 28.5%

COC(=O)C1=CO[C@@H](O)[C@@H]2C(C)OC(=O)C[C@H]12 (stereo partly drawn)
inactive: [1] -8.5% | [2] -6.9% | [3] 3.2% | [4] -10.8% | [5] -15.2%

NC(=O)c1ccccc1N1CCCCC1
inactive: [1] 16.7% | [2] 36% | [3] 21.5% | [4] 32.5% | [5] 22.4%

CCCC(/C=N/Nc1ccc([N+](=O)[O-])cc1[N+](=O)[O-])=C\c1ccccc1
inactive: [1] -12.1% | [2] 10.6% | [3] -22.9% | [4] 27.1% | [5] -50%

CNC(=O)NS(=O)(=O)c1cccc([N+](=O)[O-])c1
inactive: [1] -0.3% | [2] -8.3% | [3] 1.9% | [4] -21.6% | [5] -17.3%

CCOc1ccc2nc(C)ccc2c1
inactive: [1] 3.25% | [2] 21.9% | [3] 9.85% | [4] 4.95% | [5] 17.7%

CC(C)(O)C(c1ccccc1)S(=O)(=O)O (stereo not drawn)
inactive: [1] -2.5% | [2] -0.3% | [3] -27.4% | [4] -0.45% | [5] 48.5%

COCCCN(Cc1cc(OC)c(OC)c(OC)c1)C(=S)Nc1cccc(SC)c1
inactive: [1] 13.8% | [2] 40.5% | [3] 25.6% | [4] 51.2% | [5] 16.6%

CC(=O)NC1C(OC(C)=O)OC(COC(c2ccccc2)(c2ccccc2)c2ccccc2)C(O)C1OC(C)=O (stereo not drawn)
inactive: [1] 63.9% | [2] 5% | [3] 41.2% | [4] 47.2% | [5] 44%

Cc1ccc(-c2nc3scc(C)n3n2)cc1
inactive: [1] 0.85% | [2] -4.5% | [3] -29% | [4] 7.65% | [5] 8.85%

C=C/C=N/Nc1ccc([N+](=O)[O-])cc1[N+](=O)[O-]
inactive: [1] 2.5% | [2] 2.2% | [3] 5.9% | [4] 2.4% | [5] -1.35%

Clc1ccc(OCCSCCOc2ccc(Cl)cc2)cc1
inactive: [1] 8.85% | [2] 12.5% | [3] -22.1% | [4] 0.9% | [5] 2.35%

Cc1cc2c(=O)cc(-c3ccccc3)oc2c(C(=O)O)c1C
inactive: [1] -12.7% | [2] 14.8% | [3] -19.7% | [4] -4.65% | [5] -10.4%

CC(=O)OC1CCC2(C)C(CCC3C2CCC2(C)C(c4cccc(=O)o4)CCC32)C1 (stereo not drawn)
inactive: [1] 22.5% | [3] 14.8% | [4] 0.35% | [5] 2.3%

Cc1cc(=O)oc2c1c(C)nn2-c1cccc(Cl)c1
inactive: [1] -14.5% | [2] 4.05% | [3] -60.9% | [4] -5.1% | [5] -1.85%

CCN(CC)CCOC(=O)c1c(C)c(C)cc(C)c1C
inactive: [1] -17.4% | [2] -6.45% | [3] -29.5% | [4] -8.3% | [5] -7.7%

CCNC(=S)NNC(=O)c1ccc(N=NN(C)C)cc1
inactive: [1] -5.15% | [2] 10.3% | [3] -13.4% | [4] 14.8% | [5] 10.9%

O=C1NC2(O)C(=O)c3ccccc3C2(O)N1 (stereo not drawn)
inactive: [1] -8.65% | [2] -27.9% | [3] 5.8% | [4] -17.3% | [5] 0.55%

CC(C)CC(C)OC(=O)CC(CC(=O)OC(C)CC(C)C)C(=O)OC(C)CC(C)C (stereo not drawn)
inactive: [1] -6.8% | [2] -13.1% | [3] 26.2% | [4] 20.9% | [5] -4.15%

Cc1ccc([B-]23OCC[N+]2(CNC(=O)c2ccccc2O)CCO3)cc1 (stereo not drawn)
inactive: [1] 25.6% | [2] 4.1% | [3] 3.6% | [4] 4.05% | [5] 12.8%

O=C(NC1CCCCC1)C(c1ccccc1)c1ccccc1
inactive: [1] 8.85% | [2] 0.4% | [3] -18.7% | [4] 1.85% | [5] -10.9%

COc1n[n+]([O-])c(OC)cc1[N+](=O)[O-]
active: [5] 76.7%
inactive: [1] 51.7% | [2] 33.9% | [3] 15% | [4] 17.6%

CC1=NN(C(=O)c2ccc(Cl)cc2)C(=O)/C1=C/c1ccccc1O
inactive: [1] 4.25% | [2] -28.9% | [3] -7.55% | [4] 12.3% | [5] -18.8%
